# Results from the supplement of paper PMC9492666.
# System: MDA-MB-231
# Test: relative cell viability, compound + RSL3, vs DMSO (fraction of DMSO control); higher = less growth inhibition
# Conditions: 72 h
# 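Further: breast cancer cell viability read out with the CCK-8 kit after co-treatment of each compound with the ferroptosis inducer RSL3.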
row,Compound,relative cell viability
1,O=C(Nc1ccncc1)c1cc([N+](=O)[O-])ccc1Cl + COC(=O)c1ccc([C@H]2c3[nH]c4ccccc4c3C[C@H](C(=O)OC)N2C(=O)CCl)cc1 [RSL3],0.438
2,O=C(O)c1cc(F)c2nc(N3[C@@H]4CC[C@H]3C[C@@H](OCc3c(-c5ccccc5OC(F)(F)F)noc3C3CC3)C4)sc2c1 [Tropifexor] + COC(=O)c1ccc([C@H]2c3[nH]c4ccccc4c3C[C@H](C(=O)OC)N2C(=O)CCl)cc1 [RSL3],0.63
3,CCC(=O)O[C@]1(C(=O)CCl)[C@@H](C)C[C@H]2[C@@H]3C[C@H](F)C4=CC(=O)C=C[C@]4(C)[C@@]3(F)[C@@H](O)C[C@@]21C [Halobetasol Propionate] + COC(=O)c1ccc([C@H]2c3[nH]c4ccccc4c3C[C@H](C(=O)OC)N2C(=O)CCl)cc1 [RSL3],0.592
4,CC[C@H](C)C(=O)O[C@H]1CCC=C2C=C[C@H](C)[C@H](CC[C@@H]3C[C@@H](O)CC(=O)O3)[C@H]21 [Mevastatin] + COC(=O)c1ccc([C@H]2c3[nH]c4ccccc4c3C[C@H](C(=O)OC)N2C(=O)CCl)cc1 [RSL3],0.369
5,O=C(O)C(O)Cc1ccc(O)c(O)c1 (stereo not given) [Sodium Danshensu] + COC(=O)c1ccc([C@H]2c3[nH]c4ccccc4c3C[C@H](C(=O)OC)N2C(=O)CCl)cc1 [RSL3],0.545
6,CCC(=O)O[C@]1(C(=O)SCF)[C@H](C)C[C@H]2[C@@H]3C[C@H](F)C4=CC(=O)C=C[C@]4(C)[C@@]3(F)[C@@H](O)C[C@@]21C [Fluticasone propionate] + COC(=O)c1ccc([C@H]2c3[nH]c4ccccc4c3C[C@H](C(=O)OC)N2C(=O)CCl)cc1 [RSL3],0.566
7,Cc1nc2ccc(NCc3cccc(C(F)(F)F)c3)cc2n(CCNC(=O)CO)c1=O + COC(=O)c1ccc([C@H]2c3[nH]c4ccccc4c3C[C@H](C(=O)OC)N2C(=O)CCl)cc1 [RSL3],0.567
8,OC[C@H]1O[C@@H](Oc2cc(O)cc(/C=C/c3ccc(O)cc3)c2)[C@H](O)[C@@H](O)[C@@H]1O [Polydatin] + COC(=O)c1ccc([C@H]2c3[nH]c4ccccc4c3C[C@H](C(=O)OC)N2C(=O)CCl)cc1 [RSL3],0.608
9,CN(CCOc1ccc(CC2SC(=O)NC2=O)cc1)c1ccccn1 (stereo not given) [Rosiglitazone] + COC(=O)c1ccc([C@H]2c3[nH]c4ccccc4c3C[C@H](C(=O)OC)N2C(=O)CCl)cc1 [RSL3],0.646
10,N[C@@H](Cc1c[nH]cn1)C(=O)O [histidine] + COC(=O)c1ccc([C@H]2c3[nH]c4ccccc4c3C[C@H](C(=O)OC)N2C(=O)CCl)cc1 [RSL3],0.673
11,CC(C)(O)[C@@H]1Cc2cc3ccc(=O)oc3cc2O1 [marmesin] + COC(=O)c1ccc([C@H]2c3[nH]c4ccccc4c3C[C@H](C(=O)OC)N2C(=O)CCl)cc1 [RSL3],0.59
12,COc1ccc(-c2c[nH]c3nccc(-c4ccsc4)c23)c(OC)c1 + COC(=O)c1ccc([C@H]2c3[nH]c4ccccc4c3C[C@H](C(=O)OC)N2C(=O)CCl)cc1 [RSL3],0.665
13,CCCc1c(-c2ccccc2)[nH]n(-c2ccccn2)c1=O [APX-115 free base] + COC(=O)c1ccc([C@H]2c3[nH]c4ccccc4c3C[C@H](C(=O)OC)N2C(=O)CCl)cc1 [RSL3],0.415
14,O=C(OC(C(F)(F)F)C(F)(F)F)N1CCN(Cc2ccc(C(F)(F)F)cc2N2CCCC2)CC1 + COC(=O)c1ccc([C@H]2c3[nH]c4ccccc4c3C[C@H](C(=O)OC)N2C(=O)CCl)cc1 [RSL3],0.613
15,O=C(NNc1ccccc1)c1ccncc1 [PluriSln 1] + COC(=O)c1ccc([C@H]2c3[nH]c4ccccc4c3C[C@H](C(=O)OC)N2C(=O)CCl)cc1 [RSL3],0.656
